Consider 26 molecules from PubChem BioAssay (Tox21).

Inconclusive results are not listed. Unmarked numbers belong to inactive results. Activity calls are given as the source filed them. Unless noted, the call rests on the fitted dose curve.

Assay [1] in a line: qHTS assay to identify small molecule agonists of the vitamin D receptor (VDR) signaling pathway - cell viability counter screen (AID 743224; active means well fitted curve in the direction sought with a large enough effect in the repeat runs; an effect the other way counts as inactive or inconclusive; further: series mostly up to about 63 µM; on the % scale 0 is the no-effect control and ±100 the full control effect; nearly all actives have a fitted effect of over 50% in size). In a few lines: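 Cytotoxicity counter screen: VDR-bla cells, 16 h compound exposure at 37C, 5% CO2; CellTiter-Glo luminescence, 30 min RT, same wells as bla read.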
(In general: In qHTS, concentration-response curves come from the screen itself.)

Assay [2] is described as follows: qHTS assay to identify small molecule agonists of the NFkB signaling pathway - cell viability counter screen (AID 1159515). Further: series mostly up to about 61 µM; on the % scale 0 is the no-effect control and ±100 the full control effect; nearly all actives have a fitted effect of over 55% in size. In a few lines:
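ME-180 NFkB-bla cells, 2,000/well; overnight attach; compound 5 hr, 37 C/5% CO2; LiveBLAzer substrate 1.5 hr RT; then CellTiter-Glo in same wells, 30 min RT, luminescence read.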

The nature of assay [3]: qHTS assay to identify small molecule agonists of the endoplasmic reticulum stress response signaling pathway (AID 1159516; active means well fitted activation curve with a large enough effect in the signal ratio in the repeat runs, not every such curve was filed as active; the % refers to the signal ratio; further: on the % scale 0 is the no-effect control and ±100 the full control effect). A digest of the protocol: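 HeLa ESRE-bla reporter line; cpd 5 h, 37 C/5% CO2; LiveBLAzer B/G FRET substrate 2 h RT; ex 405, em 460/530 nm.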
Assay [4] in a line: qHTS assay to identify small molecule agonists of the endoplasmic reticulum stress response signaling pathway - cell viability counter screen (AID 1159517).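 Further: HeLa cells carrying an ER stress response element beta-lactamase reporter; series mostly up to about 61 µM; on the % scale 0 is the no-effect control and ±100 the full control effect; nearly all actives have a fitted effect of over 50% in size.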 In a few lines:
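Steps: seed 1,500 ESRE-bla HeLa cells per well; incubate overnight at 37 C, 5% CO2; add compounds in DMSO for 5 hr; run FRET substrate 2 hr RT; add CellTiter-Glo, wait 30 min, read luminescence.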

Assay [5] can be described thus: qHTS assay to identify small molecule antagonists of the retinoid-related orphan receptor gamma (ROR-gamma) signaling pathway - cell viability counter screen (AID 1159520; active means well fitted curve in the direction sought with a large enough effect in the repeat runs; an effect the other way counts as inactive or inconclusive; further: nearly all actives have a fitted effect of over 50% in size; further: potency means the concentration at half of the fitted maximal effect; on activity, negative = cytotoxicity: on the % scale 0 is the no-effect control and ±100 the full control effect). In a few lines:
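Tet-on ROR gamma CHO cells were given compounds for 2 hr, then doxycycline hyclate at 1 uM final, and incubated 16 hr at 37 C. Viability was measured as ATP content by CellTiter-Glo luminescence.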

Assay [6] concerns the target Retinoic acid receptor RXR-alpha (Homo sapiens) (UniProt P19793). Kind of assay: qHTS assay to identify small molecule agonists of the RXR signaling pathway (AID 1159527). Further: on the % scale 0 is the no-effect control and ±100 the full control effect; nearly all actives have a fitted effect of over 35% in size. A digest of the protocol:
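GeneBLAzer RXR-alpha-UAS-bla HEK 293T cells in 2% charcoal-stripped FBS medium were exposed to compounds for 16 hr at 37 C in agonist mode. Beta-lactamase reporter read as 460/530 nm FRET ratio after 2 hr substrate loading.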

A short description of assay [7]: qHTS assay to identify small molecule antagonists of the vitamin D receptor (VDR) signaling pathway - cell viability counter screen (AID 743225; active means well fitted curve in the direction sought with a large enough effect in the repeat runs; an effect the other way counts as inactive or inconclusive; further: on the % scale 0 is the no-effect control and ±100 the full control effect; nearly all actives have a fitted effect of over 50% in size). In a few lines: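 VDR-UAS-bla HEK 293T cells were plated and incubated 4 h at 37C, then dosed with compound plus 3 nM (final) 1-alpha,25-dihydroxyvitamin D3 for 16 h. After the 2 h beta-lactamase read, viability in the same wells was read as CellTiter-Glo luminescence after 30 min at room temperature.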

The nature of assay [8]: qHTS assay to identify small molecule agonists of the AP-1 signaling pathway - cell viability counter screen (AID 1159525). Further: nearly all actives have a fitted effect of over 55% in size. A digest of the protocol: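 Same-well cytotoxicity counter screen of the Tox21 10K library in ME-180 cells. The readout is ATP-dependent luminescence after 5 h compound treatment. Data are normalised to DMSO and tetra n-octyl ammonium bromide controls.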

Assay [9] in a line: qHTS assay to identify small molecule agonists of the AP-1 signaling pathway (AID 1159526). Further: on the % scale 0 is the no-effect control and ±100 the full control effect.
In assay [10] the target is Nuclear receptor ROR-gamma (Homo sapiens) (UniProt P51449). The assay is described as follows: qHTS assay to identify small molecule antagonists of the retinoid-related orphan receptor gamma (ROR-gamma) signaling pathway (AID 1159521; active means well fitted curve in the direction sought with a large enough effect in the repeat runs; an effect the other way counts as inactive or inconclusive). In a few lines: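 Tet-on ROR-gamma CHO cells with ROR response element-luciferase reporter; compounds added 2 hr before 1 uM doxycycline induction, then 16 hr at 37 C. Antagonism scored as decreased ONE-Glo luminescence.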

Sequence of Retinoic acid receptor RXR-alpha (Homo sapiens) (P19793 whole entry, looked up): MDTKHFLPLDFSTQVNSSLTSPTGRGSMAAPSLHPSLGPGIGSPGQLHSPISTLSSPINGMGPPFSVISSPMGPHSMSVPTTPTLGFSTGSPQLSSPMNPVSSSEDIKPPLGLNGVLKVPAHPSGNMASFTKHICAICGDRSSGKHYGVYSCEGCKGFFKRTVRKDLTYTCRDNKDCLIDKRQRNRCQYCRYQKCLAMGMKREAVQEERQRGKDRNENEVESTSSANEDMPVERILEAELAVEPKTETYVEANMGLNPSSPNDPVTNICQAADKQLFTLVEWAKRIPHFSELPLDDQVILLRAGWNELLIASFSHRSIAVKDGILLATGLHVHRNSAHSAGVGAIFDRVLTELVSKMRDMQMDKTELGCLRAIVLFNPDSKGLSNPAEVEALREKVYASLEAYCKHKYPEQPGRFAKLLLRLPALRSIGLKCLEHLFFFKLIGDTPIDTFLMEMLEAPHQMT

For the molecule `Cc1ccc(N=Nc2c(O)c(C(=O)O)cc3ccccc23)c(S(=O)(=O)O)c1`, the Potency entry in assay [1], in assay [2], in [3], in assay [4], in assay [5] and in assay [6] was “inactive” in each case.
`O=C(c1ccc(F)cc1)C1CCN(CCn2c(=S)[nH]c3ccccc3c2=O)CC1`: the Potency result in [7], in [2], in assay [3], in [4] and in [5] was “inactive” in each case.
`COS(=O)(=O)C(F)(F)F`: the Potency result in assay [7], in assay [2], in assay [3], in [4], in assay [5] and in assay [6] was “inactive” throughout.
For `CN1C[C@H]2c3ccccc3Oc3ccc(Cl)cc3[C@@H]2C1`, the Potency entry in assay [1], in assay [2], in assay [3], in assay [4], in assay [8] and in assay [6] was “inactive” throughout.
Turning to `CNCCCCOc1ccccc1Cc1ccccc1`, the Potency result in [2], in assay [3], in assay [4] and in assay [8] was “inactive” each time.
`CCCCc1nc2cccnc2n1Cc1ccc(-c2ccccc2-c2nnn[nH]2)cc1`: the Potency result in assay [1], in assay [7], in [2], in [3], in assay [4] and in assay [8] was “inactive” throughout. Besides, the Potency entry in [9] is “inactive”.
With `Cc1cc(C(=O)O)ccc1[N+](=O)[O-]`, the Potency entry in assay [1], in assay [7], in assay [2], in [3], in assay [4] and in [5] was “inactive” in each case. Besides, the Potency entry in assay [9] and in [6] was “inactive” throughout.
Take `Cc1ncc(CO)c(C=O)c1O`: the Potency entry in [1], in assay [7], in assay [2], in assay [3], in assay [4] and in assay [8] was “inactive” throughout. Besides, the Potency result in assay [9] and in assay [6] was “inactive” throughout.
With `COc1ccc(-c2nc3ccc(C4=NNC(=O)CC4C)cc3[nH]2)cc1` (stereo not given), the Potency entry in assay [1], in assay [2], in [3], in assay [4], in assay [10] and in assay [9] was “inactive” in each case.
Regarding `O=S(=O)(Oc1ccc(Cl)cc1)c1ccccc1`, the Potency entry in assay [1], in assay [7], in [2], in [3], in assay [4] and in assay [5] was “inactive” in each case. Further, the Potency result in assay [9] is “inactive”.
As to `CCN(CC)CCNC(=O)c1cc(Br)c(N)cc1OC`, the Potency result in [1], in assay [7], in assay [2], in [3], in [4] and in assay [8] was “inactive” each time. Moreover, the Potency entry in [9] and in [6] was “inactive” in each case.
Turning to `CCCn1cnc2c1c(=O)n(CCCCC(C)=O)c(=O)n2C`, the Potency result in assay [1], in [7], in assay [2], in [3], in assay [4] and in assay [8] was “inactive” throughout. Further, the Potency entry in assay [9] and in assay [6] was “inactive” in each case.
Turning to `C/C=C/C(=O)CC`, the activity change, negative = cytotoxicity was 7.61% [at 13.2 µM] in assay [1] and 28.8% [at 15.1 µM] in assay [4]. For the same molecule, the viability change, negative = cytotoxic in [7] is 1.57% [at 15.1 µM]. In addition, the activity, negative = cytotoxic in [2] is 18.8% [at 15.1 µM]. The activation in assay [3] is 0.579% [at 15.1 µM]. Besides, the activity, negative = cytotoxicity in [5] was 4.4% [at 19 µM].
For `CNC(=O)CN(CCN(CCN(CC(=O)[O-])CC(=O)NC)CC(=O)[O-])CC(=O)[O-].O.[Gd+3]`, the Potency result in assay [1], in assay [7], in assay [2], in assay [3], in assay [4] and in [8] was “inactive” throughout. The Potency entry in assay [9] and in assay [6] was “inactive” each time.
For the molecule `O=C(Nc1ccc(S(=O)(=O)N2CCOCC2)cc1)c1cc(Cl)ccc1NS(=O)(=O)c1ccc(Cl)s1`, the Potency entry in assay [2], in [3], in [4], in assay [5] and in assay [6] was “inactive” each time.
For `O=C(Cl)c1cc(C(=O)Cl)cc(C(=O)Cl)c1`, the Potency entry in [1], in assay [2], in assay [3], in assay [4], in assay [8] and in assay [9] was “inactive” each time. Besides, the Potency entry in assay [6] is “inactive”.
On to `O=C(Nc1ccccc1)c1ccccc1O`, for which the Potency result in assay [7], in assay [2], in [3], in assay [4], in [10] and in assay [9] was “inactive” throughout. For the same molecule, in assay [6], the Potency entry is “inactive”.
Turning to `Cc1ccccc1S(=O)(=O)O`, the Potency entry in assay [1], in [7], in [2], in assay [3], in [4] and in assay [10] was “inactive” each time. The Potency result in [9] and in assay [6] was “inactive” each time.
Regarding `O=C(CS)Nc1ccccc1`, the Potency entry in assay [1], in [2], in assay [3], in assay [4], in assay [10] and in assay [9] was “inactive” throughout.
On to `Cc1ccc(C(=O)Oc2ccc(C(O)CNC(C)(C)C)cc2OC(=O)c2ccc(C)cc2)cc1` (stereo not given), for which the Potency result in assay [1], in assay [2], in assay [3] and in [4] was “inactive” each time. In addition, the Potency in assay [5] was 26.6 µM (active).
Take `O=C(O)CNCC(=O)O`: in [1], the activity change, negative = cytotoxicity was -6.84% [at 5.95 µM]. The viability change, negative = cytotoxic was -0.385% [at 6.95 µM] in assay [7] and 2.06% [at 6.97 µM] in assay [8]. In addition, the activity, negative = cytotoxic in assay [2] was 11.1% [at 6.95 µM]. The activation in [3] was -0.0292% [at 6.95 µM]; in assay [9] it was -4.84% [at 6.97 µM]; in assay [6] it was 1.94% [at 6.98 µM]. Further, the activity, negative = cytotoxicity in assay [5] is 0.267% [at 8.39 µM].
Take `C#Cc1cccc(Nc2ncnc3cc(OCCOC)c(OCCOC)cc23)c1`: the Potency entry in [1], in assay [7], in assay [2], in [3], in [4] and in assay [8] was “inactive” each time.
Turning to `NS(=O)(=O)c1ccc(N2CCCCS2(=O)=O)cc1`, the Potency entry in assay [1], in assay [7], in assay [2], in [3], in assay [8] and in [9] was “inactive” each time. Moreover, in [6], the Potency entry was “inactive”.
`O=C1OC(CN2CCOCC2)CN1/N=C/c1ccc([N+](=O)[O-])o1` (stereo not given): the Potency entry in assay [1], in [2], in assay [3], in assay [5], in assay [9] and in assay [6] was “inactive” each time.
With `CCCCCCCCO[C@@H]1O[C@H](CO)[C@@H](O)[C@H](O)[C@H]1O`, the Potency result in assay [1], in assay [2], in assay [3], in assay [8], in assay [9] and in [6] was “inactive” throughout.
In the case of `CCCCCC[C@@H](O)C/C=C\CCCCCCCC(=O)OC`, the Potency entry in assay [1], in assay [7], in [2], in assay [3], in assay [5] and in assay [8] was “inactive” in each case.
